Assay results from the supplement of paper PMC4954754.
± gives the uncertainty stated by the source.

The compounds below were run on HEK293T-Rex XBP1-RLuc (assay: XBP1-RLuc splicing reporter activation, triplicate, relative to 500 nM thapsigargin (% of thapsigargin); higher = stronger IRE1/XBP1s reporter activation). Conditions: 6.8 µM; 18 h; screen: confirmation.
Method: (§1)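 HEK293T-Rex cells stably expressing the ERSE-firefly luciferase (BiP promoter, ATF6-preferring) or XBP1-splicing Renilla luciferase (IRE1/XBP1s) reporter, 1536-well plates, compound at 6.8 µM for 18 hr at 37 °C; luminescence read […] and expressed as % activation = 100*(compound - median DMSO)/(median 500 nM thapsigargin - median DMSO). Primary screen was single-pass; confirmation screen in triplicate (mean ± SD).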
`COCCNC(=O)c1cc(-c2cccs2)on1` was tested, and the “XBP1-RLuc splicing reporter activation” value was 6.38 ± 1.2. With `CCOc1ccc(/C=C(\C#N)c2[nH]nc(N)c2C#N)cc1OCC` the “XBP1-RLuc splicing reporter activation” value was 7.63 ± 1. In the case of `COc1cccc(-c2cc(C(=O)Nc3cc(C)ccc3O)no2)c1`, the “XBP1-RLuc splicing reporter activation” value is reported as 12.6 ± 4.8. With `CCCCNC(=O)c1cc(-c2cccs2)on1` the “XBP1-RLuc splicing reporter activation” value was 9.51 ± 1.7. With `CCOc1cccc(/C=C2\NC(=S)N(C)C2=O)c1O` the “XBP1-RLuc splicing reporter activation” value was -2.09 ± 0.54. With `COc1cccc(/C=N/NC(=O)c2ccc(NC(=O)c3ccc(C)cc3)cc2)c1O` the “XBP1-RLuc splicing reporter activation” value was 86.3 ± 12. With `Cc1ccc(O)c(NC(=O)CSc2n[nH]c(C)c2[N+](=O)[O-])c1` the “XBP1-RLuc splicing reporter activation” value was 16.6 ± 2.4. `CCOC(=O)c1sc(NC(=O)c2cccc3ccccc23)nc1C` was tested, and the “XBP1-RLuc splicing reporter activation” value was 2.85 ± 0.37.

These compounds were tested on HEK293T-Rex ERSE-FLuc (assay: ERSE-FLuc reporter activation, triplicate confirmation, relative to 500 nM thapsigargin (% of thapsigargin); higher = stronger ATF6/ERSE reporter activation). Conditions: 6.8 µM; 18 h; screen: confirmation.
Method: as §1
For `COCCNC(=O)c1cc(-c2cccs2)on1`, the ERSE-FLuc reporter activation was 27.4 ± 2.4. For `O=C(Nc1ccc(O)cc1)c1ccc2ccccc2c1`, the ERSE-FLuc reporter activation was 28.3 ± 11. Compound `Cn1cccc1/C=C1/SC(=Nc2ccccc2)NC1=O` has an ERSE-FLuc reporter activation of 37.4 ± 1.9. Work on `Cc1ccc(O)c(NC(=O)c2cc(-c3ccco3)on2)c1` yielded an ERSE-FLuc reporter activation of 74.4 ± 8.9. With `CN1C(=O)/C(=C\c2ccc(O)c(O)c2)SC1=S` the ERSE-FLuc reporter activation was 25.2 ± 1.4. `Nc1nc(Nc2ccc(Cl)c(Cl)c2)nc2ccccc12` gave an ERSE-FLuc reporter activation of 43.5 ± 3.9. `CCOc1ccc(/C=C(\C#N)c2[nH]nc(N)c2C#N)cc1OCC` showed an ERSE-FLuc reporter activation of 26.7 ± 5.5. For `COc1cccc(-c2cc(C(=O)Nc3cc(C)ccc3O)no2)c1`, the ERSE-FLuc reporter activation was 43.9 ± 11. `CCCCNC(=O)c1cc(-c2cccs2)on1` showed an ERSE-FLuc reporter activation of 65.1 ± 6.3. For `COc1ccccc1/C=N/Nc1nc(-c2ccccc2)cc(=O)[nH]1`, the ERSE-FLuc reporter activation was 25.2 ± 1.8. `Nc1nc(Nc2ccc(Cl)cc2)nc2ccccc12` showed an ERSE-FLuc reporter activation of 30.7 ± 5.2. In the case of `CCOc1cccc(/C=C2\NC(=S)N(C)C2=O)c1O`, the ERSE-FLuc reporter activation is reported as 26.2 ± 29. With `N#Cc1ccc(-c2cccs2)nc1SCc1ccccn1` the ERSE-FLuc reporter activation was 25.2 ± 6.2. For `CCOc1ccc2nc(NC(=O)c3ccn(C)n3)sc2c1`, the ERSE-FLuc reporter activation was 30 ± 23. For `Nc1nc(Nc2ccccc2)cc(-c2ccccc2)n1`, the ERSE-FLuc reporter activation was 33.8 ± 3.9. Work on `CCCCCCOc1ccc(/C(C)=N/NC2=NCCN2)cc1[N+](=O)[O-]` yielded an ERSE-FLuc reporter activation of 31.3 ± 2.8. Work on `Cc1ccc2c(N)c(C(=O)c3ccc4c(c3)OCO4)sc2n1` yielded an ERSE-FLuc reporter activation of 35.9 ± 4.3. With `COc1ccccc1-c1cc(C(=O)Nc2cc(C)ccc2O)no1` the ERSE-FLuc reporter activation was 29.1 ± 4. With `Cc1ccc(NC(=O)/C=C/c2ccco2)nc1` the ERSE-FLuc reporter activation was 27.9 ± 7.1. `CCCCNC(=O)c1cc(-c2ccc(F)cc2)on1` showed an ERSE-FLuc reporter activation of 40.8 ± 5.3. `Nc1ccc2nc(-c3ccc(Br)cc3)[nH]c2c1` showed an ERSE-FLuc reporter activation of 36.7 ± 10. In the case of `COc1cccc(/C=N/NC(=O)c2ccc(NC(=O)c3ccc(C)cc3)cc2)c1O`, the ERSE-FLuc reporter activation is reported as 36.4 ± 11. Work on `CCCNC(=O)c1cc(-c2cccs2)on1` yielded an ERSE-FLuc reporter activation of 51.5 ± 5.4. For `Cc1ccc(O)c(NC(=S)NC(=O)/C=C/c2ccco2)c1`, the ERSE-FLuc reporter activation was 27 ± 5.2. `O=C1/C(=C/c2ccc(O)c(O)c2)SC(=S)N1c1ccc(O)cc1` showed an ERSE-FLuc reporter activation of 30.5 ± 8.2. Work on `Cc1ccc(O)c(NC(=O)CSc2n[nH]c(C)c2[N+](=O)[O-])c1` yielded an ERSE-FLuc reporter activation of 52.5 ± 14. Work on `N#Cc1c(NC(=O)c2ccc(Br)cc2)sc2c1CCCC2` yielded an ERSE-FLuc reporter activation of 27.3 ± 5.2. With `CS(=O)(=O)c1ncc(Cl)c(C(=O)C(C#N)c2nc3ccccc3s2)n1` (centres undefined) the ERSE-FLuc reporter activation was 42.3 ± 12. Compound `NC(=O)c1c(NC(=O)c2cccc3ccccc23)sc2c1CCC2` has an ERSE-FLuc reporter activation of 32 ± 1.6. Compound `O=C1N/C(=C/c2ccc(O)cc2)C(=O)N1c1cccc(Cl)c1` has an ERSE-FLuc reporter activation of 68.2 ± 5.7. `Cc1ccc2nc(/C(C#N)=C/c3ccc(O)c(O)c3)[nH]c2c1` showed an ERSE-FLuc reporter activation of 38.9 ± 2.7. `Cc1ccccc1-c1cc(=O)c2cc(Cl)ccc2o1` was tested, and the ERSE-FLuc reporter activation was 25.5 ± 3.8. With `O=C(N/N=C/c1cccc(O)c1O)c1ccccn1` the ERSE-FLuc reporter activation was 37.9 ± 9.1. With `CCCNC(=O)c1cc(-c2ccc(F)cc2)on1` the ERSE-FLuc reporter activation was 42 ± 5.5. Work on `CCOC(=O)c1sc(NC(=O)c2cccc3ccccc23)nc1C` yielded an ERSE-FLuc reporter activation of 27.3 ± 2.2. `Cc1nc(-c2ccc(C(=O)Nc3ccc(O)cc3)cc2)cs1` showed an ERSE-FLuc reporter activation of 31.8 ± 7.4.
